# According to PubChem BioAssay AID1508623 (National Center for Advancing Translational Sciences (NCATS), 2021):
# Screen size: about 48,000 compounds; about 450 (0.94%) were called active. Where a call stands in place of a potency, no number is given. Roughly 19% stayed inconclusive and do not appear here. Calls come from the whole dose curve; as a rule, active = well fitted inhibition curve with a large enough effect; inconclusive = small, poorly fitted or top-dose-only effect; inactive = no such curve, though single readings can be large or run the other way. The sample as a whole holds a higher share of actives than the screen did.
# Assay: Primary qHTS for Identification of Small Molecule Inhibitors of Huntingtin Promoter Activity; note: nearly all actives have a fitted effect of over 50% in size
# Details: HEK293 HTT promoter firefly luciferase reporter (activity 0% = vehicle and -100% = no light), 24 h; series mostly up to 57.5 µM
# Excerpt: Assay Provider: Russell L. Margolis M.D.
# Department Neurology, Johns Hopkins University School of Medicine, Baltimore, MD
# Huntington's Disease (HD) is a neurodegenerative disorder caused by a CAG repeat expansion in exon 1 of huntingtin (HTT). While there are currently no disease-modifying treatments for HD, recent efforts have focused on development of nucleotide-based therapeutics to lower HTT expression. As an alternative to siRNA or oligonucleotide methods, we hypothesized that suppression of HTT expression might be accomplished by small molecules that either (1) directly decrease HTT expression by suppressing HTT promoter activity or (2) indirectly decrease HTT expression by increasing the promoter activity of HTT-AS, the gene antisense to HTT that appears to inhibit expression of HTT.
# We developed and employed a high throughput screen for modifiers of HTT and HTT-AS promoter activity using luminescent reporter HEK293 cells; of the 52,041 compounds tested, we identified 898 replicable hits. We used a rigorous stepwise approach to assess compound toxicity and the capacity of the compounds to specifically lower huntingtin protein in 5 different cell lines, including HEK293 cells, HD lymphoblastoid cells, mouse primary neurons, HD iPSCs differentiated into cortical-like neurons, and HD hESCs. We found no compounds which were able to lower huntingtin without lowering cell viability in all assays, though the potential efficacy of a few compounds at non-toxic doses could not be excluded.
# SEQUENCE No. (1, 2, 3, etc.); […] (e.g., Cells, Incubation, Reagent, etc.); VALUE and DESCRIPTION.
# 1; Reagent; 4 uL; 2,500 Hek293 luciferase reporter cells per wells
# 3; Compound; 23 nL; Control inhibitor / compound library
# 5; Reagent; 2.5 uL; Firefly Luc reagent; Dual-Glo Luciferase Reporter Assay System (Promega)
# 6; Time; 10 min; room temperature incubation
# 7; Detection; Luminescence; FLuc
# NOTES (numbers refer to sequence above)
# 1; High-throughput screening, measuring luminescence from a Hek293 luciferase reporter, was performed in 1,536 well white-walled tissue-culture treated plates. 2,500 cells were plated in 4 µL of Opti-MEM per well using a Multidrop Combi Reagent Dispenser (ThermoFisher).
# 2; Assay plates were cultured for 24 hours.
# 3; Control inhibitor (PTC124; final concentration of 50 uM) and compound library (at final concentrations of 460 nM - 57.5 uM) were added to the assay plate using the Kalypsis Pintool Robotic System equipped with 1536 pinheads.
# 4; Cells were then incubated for 24 hours at 37 degrees C prior to luminescence measurements.
# 5; In all cases, luminescence was measured using the Dual-Glo Luciferase Reporter Assay System (Promega) following the manufacturer's instructions.
# 6; Room temperature incubation.
# 7; Luminescence signal was obtained using the PerkinElmer ViewLux plate reader. Results were normalized to vehicle control (0% activity) and zero RLU (-100% activity).
# Potency is the fitted concentration of half-maximal effect.
row,SMILES,Potency
1,CCc1ccccc1NC(=O)Cn1c(=O)n(CC2CCC(C(=O)NCCc3ccccc3)CC2)c(=O)c2ccccc21 (stereo unspecified),inactive
2,CCc1ccccc1NC(=O)c1ccc2c(c1)CCN2S(C)(=O)=O,inactive
3,COc1cccc(NC(=O)Cn2c(=O)cc(C)c3c(C)nn(-c4cccc(F)c4)c32)c1,inactive
4,CCOc1cccc(CC(=O)N2CCc3c([nH]c4ccccc34)C2c2ccc(F)cc2)c1OCC (stereo unspecified),inactive
5,Cc1ccc2nc(-c3ccc(C)c(NC(=O)Cc4ccccc4)c3)oc2c1,12.6 µM (active)
6,O=C(c1cccc(Cl)c1)N1CCN(CCc2ccncc2)CC1,inactive
7,O=C(Cn1cnc2c(oc3ccccc32)c1=O)Nc1ccc(OC(F)(F)F)cc1,inactive
8,Cn1c(=O)c2c(SCC(=O)N3CCc4ccccc43)nc(-c3ccc(Cl)cc3)nc2n(C)c1=O,inactive
9,Cc1ccc(-n2ncc3c(N4CCC(C(N)=O)CC4)ncnc32)cc1,0.316 µM (active)
10,CCc1ccc(NC(=O)CN2C(=O)CCSc3ccc(S(=O)(=O)N4CCCC4)cc32)cc1,inactive
11,Cc1sc(C2C(C#N)=C(N)N(c3cccc(Cl)c3)C3=C2C(=O)CCC3)cc1CN1CCOCC1 (stereo unspecified),inactive
12,Cc1ccc(CNC(=O)CCc2c(C)nc3nc(CNC(=O)OC(C)(C)C)nn3c2C)cc1,inactive
13,COc1ccc(OC)c(NC(=O)CSc2nc3ccccc3nc2N2CCCCC2)c1,inactive
14,CCc1cccc(CC)c1NC(=O)Cn1c(=O)c(-c2cc(C)ccc2NC(C)=O)nc2ccccc21,inactive
15,COc1ccc(C(=O)NCC(c2ccc(N(C)C)cc2)N2CCc3ccccc32)c(OC)c1 (stereo unspecified),inactive
16,CCOC(=O)C1CCN(C(c2ccc(F)cc2)c2sc3nc(-c4ccco4)nn3c2O)CC1 (stereo unspecified),inactive
17,COc1ccc(OC)c2sc(N3CCN(C(=O)C4COc5ccccc5O4)CC3)nc12 (stereo unspecified),inactive
18,CCOC(=O)c1ccc(NC(=O)C2CC(=O)N(c3ccc(C(C)C)cc3)C2)cc1 (stereo unspecified),inactive
19,COc1cccc(C(=O)c2sc3nc(-c4ccccc4)cc(C(F)(F)F)c3c2N)c1,inactive
20,COc1ccccc1Cc1nc2ccccc2nc1SCC(=O)N1CCCc2ccccc21,inactive
21,O=C(Cn1c(=O)nc(-c2ccccc2)c2cc(Cl)ccc21)NCc1ccc(Cl)cc1,inactive
22,CCOC(=O)c1ccc(NC(=O)c2csc3c2CCCCC3)cc1,inactive

row,SMILES,Potency
1,Cc1ccc2nc(COc3cccc(NC(=O)c4cccc(Cl)c4)c3)cc(=O)n2c1,inactive
2,Cc1ccccc1CS(=O)(=O)CC1Nc2ccc(C(=O)NCc3ccc(Cl)cc3)cc2NC1=O (stereo unspecified),inactive
3,COc1cccc(-n2c(=O)c3c(C)c(C(=O)N(C)C)sc3n(Cc3cccc(C)c3)c2=O)c1,inactive
4,CCNC(=O)CC1C(=O)N(c2ccc(F)cc2)C(=O)N1Cc1ccc(C)cc1 (stereo unspecified),inactive
5,Cc1ccc(-c2nn(CCC(=O)Nc3ccc(OC(F)(F)F)cc3)c(=O)c3ccccc23)cc1,inactive
6,Cc1ccc(S(=O)(=O)n2nc(C)c(S(=O)(=O)N3CCCCCC3)c2C)cc1,inactive
7,CCN(CCCNC(=O)c1cc2c(=O)n(CC)c3ccccc3c2s1)Cc1ccccc1,inactive
8,Cc1ccc(Oc2c(C(F)(F)F)oc3c(CN4CCCCC4)c(O)ccc3c2=O)cc1,inactive
9,Cc1cc(C)cc(Nc2ncnc3onc(-c4ccc(F)cc4)c23)c1,inactive
10,O=C(O)c1ccc(Cn2c(SCc3ccc(F)cc3)nc3ccncc32)cc1,inactive
11,CCOC(=O)c1ccccc1NC(=O)CCc1c(C)nc2c(c1C)c(=O)n(C)c(=O)n2C,inactive
12,CCN(CC)S(=O)(=O)c1ccc2c(c1)N(CC(=O)NCC(C)c1ccccc1)C(=O)CO2 (stereo unspecified),inactive
13,O=C(NCc1cccnc1)C(=O)NCC(c1cccnc1)N1CCN(c2ccccc2)CC1 (stereo unspecified),inactive
14,CCc1cccc(NC(=O)CN(C)S(=O)(=O)c2ccc3[nH]c4c(c3c2)CCCC4)c1,inactive
15,COc1ccc(-c2cc(-c3nc(-c4cc(OC)c(OC)c(OC)c4)no3)[nH]n2)c(OC)c1,inactive
16,CC(=O)Nc1cccc(NC(=O)CSc2cn(CC(=O)N3CCCC3)c3ccccc23)c1,inactive
17,COC(=O)c1scc(-c2ccc(C)cc2)c1S(=O)(=O)Nc1cc(Cl)c(OC)cc1OC,inactive
18,CC(C)c1ccc(NC(=O)C2CCN(c3nc(-c4ccc(C(C)C)cc4)no3)CC2)cc1,0.0891 µM (active)
19,Cc1oc(-c2ccccc2F)nc1CN1CCC(C(=O)NCCc2ccc(Cl)cc2)CC1,inactive
20,COc1cc(-c2noc(-c3ccc(N4CCCC4)c([N+](=O)[O-])c3)n2)cc(OC)c1OC,inactive
21,CC(C)(C)OC(=O)N1CCC(c2c(C(=O)NCc3ccccn3)cnn2-c2ccc(F)cc2)CC1,inactive
22,COc1ccc(NC(=O)c2ccc3oc(=O)c(S(=O)(=O)c4ccc(F)cc4)cc3c2)c(OC)c1,11.2 µM (active)

row,SMILES,Potency
1,COc1ccccc1N1CCN(C(CNC(=O)C(=O)NCc2ccc(C)cc2)c2cccnc2)CC1 (stereo unspecified),11.2 µM (active)
2,COc1cccc(Cn2c(SCc3ccc(C(=O)N4CCCCC4)cc3)nc3ccncc32)c1,12.6 µM (active)
3,Cc1ccc(NC(=O)c2cc(S(=O)(=O)NCCC3=CCCCC3)ccc2F)cc1C,28.2 µM (active)
4,CCOc1ccc(C(NC(=O)c2cc(OC)c(OC)c(OC)c2)c2cc(Cl)c3cccnc3c2O)cc1 (stereo unspecified),3.55 µM (active)
5,COc1ccc(OC)c(-n2nnc3c(sc4nc(C)c(Br)c(C)c43)c2=O)c1,inactive
6,COC(=O)c1cc(NC(=O)c2sc3ccccc3c2Cl)cc(C(=O)OC)c1,inactive
7,CN1C(=O)C[C@H](C(=O)N[C@@H](Cc2cnc[nH]2)C(=O)N2CCC[C@@H]2C(N)=O)NC1=O,inactive
8,CCN(CCCNC(=O)Cn1ncc2c([nH]c3ccccc32)c1=O)c1cccc(C)c1,inactive
9,COCCCNC(=O)CN1C(=O)CSc2ccc(S(=O)(=O)N3CCOCC3)cc21,inactive
10,Cc1cc(C)c(/C=C/c2onc(C)c2S(=O)(=O)N2CCC(C(=O)Nc3ccc(Cl)cc3C)CC2)c(C)c1,inactive
11,CCC(=O)Nc1cccc(-c2nc3cc(C)ccc3o2)c1,inactive
12,O=C(NCc1ccccc1)c1ccc2c(c1)nc1n2CCCCC1,inactive
13,CCCOc1cccc(C(=O)Nc2cccc(NC(=O)c3ccc(C(C)(C)C)cc3)c2)c1,inactive
14,O=C(c1ccc(Cl)cc1)n1nc(-c2cccnc2)nc1NCc1ccc(F)cc1,inactive
15,Cc1ccc(Nc2ccc3cc(S(=O)(=O)N4CCCCC4)ccc3n2)cc1F,inactive
16,COC(=O)c1ccccc1NC(=O)c1cnn(-c2ccc(F)cc2)c1-n1cccc1,inactive
17,COc1ccccc1CNC(=O)C(=O)NCC(c1cccs1)S(=O)(=O)c1cccs1 (stereo unspecified),inactive
18,CCN(CC)c1ccc(NC(=O)CN2CCN(CC(=O)Nc3ccc(Cl)cc3)CC2)cc1,inactive
19,CCOc1ccc(S(=O)(=O)c2cn(Cc3ccc(OC)cc3)c3ccc(F)cc3c2=O)cc1,inactive
20,Cc1ccc(Cl)cc1N1CCN(S(=O)(=O)c2cc3[nH]c(=O)c(=O)[nH]c3cc2C)CC1,inactive
21,CCc1nn(CCCC(=O)NC(C)c2ccccc2)c(=O)c2cc3occc3n12 (stereo unspecified),inactive
22,CC(=O)c1ccc(NC(=O)C2CCN(S(=O)(=O)c3c(C)noc3/C=C/c3ccc(C)cc3)CC2)cc1,inactive
